# Assay results as given in PubChem BioAssay AID1626 (SRMLSC, 2009).
# About 2,000 (0.91%) of roughly 220,000 compounds were called active. Roughly 2% stayed inconclusive and do not appear here. Only a sample is shown. Entries with a potency or affinity are not part of this list. Unmarked numbers belong to inactive results. Rule as the data show it: inconclusive = inhibition above about 80% without an active follow-up result; inactive = below that; test concentration not stated here.
# Test: M. tuberculosis H37Rv growth inhibitors, H37Rv strain (AID 1626);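 also: bacteria incubated seven days before Alamar blue readout; 0% = bacteria only wells and 100% = bacteria with antibiotic wells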
# Conditions: active compounds read high, concentration not given here
row,Compound,inhibition
1,COCCCNC(=O)CN(c1cc(Cl)ccc1OC)S(=O)(=O)c1ccc(C)c([N+](=O)[O-])c1,-9.07%
2,O=C(c1ccco1)N1CCN(c2ccc(S(=O)(=O)N3CCCC3)cc2)CC1,-12.6%
3,Cc1ccc(NCCNc2ccc(C)cc2)cc1,5.4%
4,C[N+](C)(CC#Cc1ccccc1)CC(=O)c1ccc(Cl)cc1,0.9%
5,Cc1ccc(-c2cc(C(=O)N/N=C/c3c(C)nn(C)c3C)c3ccccc3n2)c(C)c1,-2.59%
6,CCCc1nnc2n1N=C(c1ccc([N+](=O)[O-])cc1)CS2,3%
7,O=C(Nc1nnc(-c2ccco2)o1)c1cccc(N2C(=O)CCC2=O)c1,2.38%
8,Cc1cccc(C)c1NC(=O)c1ccc([N+](=O)[O-])s1,11.5%
9,O=C(Cc1ccccc1)Nc1nnc(-c2ccco2)o1,1.37%
10,O=C(COc1ccccc1)Nc1nnc(-c2ccco2)o1,-3.85%
11,Cc1cccc(C(=O)Nc2nnc(-c3ccncc3)o2)c1,62.6%
12,Cn1nnc(NC(=O)c2ccc3ccccc3c2)n1,0.14%
13,O=C(Nc1ccncc1)c1ccc2ccccc2c1,1.37%
14,Cc1cccc(NC(=O)c2ccc([N+](=O)[O-])s2)c1C,53.1%
15,COc1ccc(OC)c2c(C)cc(N3CCN(C(=O)c4ccc(F)cc4)CC3)nc12,8.6%
16,O=C(/C=C/c1ccco1)Nc1ccccc1N1CCCCC1,10.2%
17,Cc1c(NC(=S)N/C(=N/S(=O)(=O)c2ccc(Cl)cc2)c2ccccc2)c(=O)n(-c2ccccc2)n1C,3.87%
18,Cc1ccc(S(=O)(=O)Nc2cccc(C(=O)Nc3cc(C)ccn3)c2)cc1,7.87%
19,Cc1ccc(C2=NC3(CCCCCC3)NC2=S)cc1,7.91%
20,Clc1cccc(-c2ccc(C=Nc3ccc(N4CCOCC4)cc3)o2)c1,32.1%
21,Cc1ccc(Cl)cc1-c1ccc(C=Nc2ccc(N3CCOCC3)cc2)o1,9.51%
22,COc1cccc(CN2CCCCC2C(=O)O)c1 (stereo not drawn),-3.4%
23,Clc1ccc(-c2nc(NCCN3CCOCC3)c3ccccc3n2)cc1,11.1%
24,Clc1cccc(-c2nc(NCCCN3CCOCC3)c3ccccc3n2)c1,15%
25,COc1ccc(-c2nn(-c3ccccc3C)cc2CNC(C)c2cn(C)nc2C)cc1F (stereo not drawn),-2.3%
26,COc1ccc(NC(=O)CSc2nnc(Cn3c(=O)sc4ccccc43)n2C)cc1OC,-2.38%
27,CCOC(=O)c1sc2nc(Cc3ccc(Cl)cc3)[nH]c(=S)c2c1C,62.6%
28,CCOC(=O)c1sc2nc(C)n(N)c(=O)c2c1C,3.43%
